Source: PubChem
Most compounds without a hit are left out; they make up all but 4.7% or so of the library.
TGFb inhibitor: qHTS for Inhibitors of TGF-b | HepG2 CAGA-GFP TGF-b/SMAD3 reporter, GFP fluorescence, 18 h; TGF-beta stimulated, 500 pg/mL final | Potency, µM (titrated, usually from 46.1 µM), for inactives: at the top dose activity, negative = inhibition, actives largely listed as inhibitors | 1.2% of 410,000 active | AID 588855, 2011; also: potency is read from the fitted curve at half-maximal effect; % is scaled to controls: 0 for no effect and ±100 for the full control effect; nearly all actives have a fitted effect of over 65% in size
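HEPG2 CAGA-GFP, 1000 cells/well; 2 h settle, 37 C; cpd via pin tool; TGF-b 500 pg/mL final; 18 h, 37 C; GFP imaging ex488/em500-530; %Activity normalised to -TGF-b and +DMSO controls; CRC fit, curve class.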
HepG2 tox-1: qHTS for Inhibitors of TGF-b: Cytotox Counterscreen; HepG2 CAGA-GFP viability, ATP luminescence, 18 h; Potency, µM (highest dose often 46.1 µM), for inactives: top-dose activity change, negative = cytotoxicity, hits mostly cytotoxic; 0.76% of 410,000 active; also: potency is read from the fitted curve at half-maximal effect
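CellTiter-Glo luminescence gave cytotoxicity after 18 hours at 37 degrees C. The cells were HepG2 CAGA-GFP in 1% FBS DMEM, stimulated with 500 pg/mL TGF-beta after compound addition. %Activity was normalised to no-cell wells (complete cell-killing) and DMSO (no toxicity), and curves were fitted and classified.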
DRD3 agonist: qHTS of D3 Dopamine Receptor Agonist: qHTS; D(3) dopamine receptor (Homo sapiens), P35462; D3R DiscoveRx beta-arrestin cells, luminescence, 90 min; max activation, %; 0.58% of 410,000 active; AID 652048, 2013; in the data active = max activation above about 30%; also: 0% is about no effect
Target sequence (P35462 whole entry, looked up): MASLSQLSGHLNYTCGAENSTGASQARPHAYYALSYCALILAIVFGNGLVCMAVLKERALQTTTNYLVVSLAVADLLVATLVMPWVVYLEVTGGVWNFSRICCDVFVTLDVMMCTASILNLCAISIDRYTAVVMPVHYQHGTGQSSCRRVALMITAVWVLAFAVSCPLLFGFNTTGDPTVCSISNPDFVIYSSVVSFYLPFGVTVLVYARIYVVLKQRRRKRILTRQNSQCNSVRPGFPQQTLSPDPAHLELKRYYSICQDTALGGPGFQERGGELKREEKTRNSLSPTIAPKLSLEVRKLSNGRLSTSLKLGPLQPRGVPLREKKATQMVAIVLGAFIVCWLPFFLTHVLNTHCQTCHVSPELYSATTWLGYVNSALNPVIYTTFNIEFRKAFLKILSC
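Agonist mode: compounds and dopamine controls were applied to plated cells for 90 min at 37 degrees C after an overnight attachment at 1500 cells/well. Luminescent read-out followed 30 - 60 minutes at room temperature with DiscoveRx detection reagent.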
DRD3 antagonist: qHTS of D3 Dopamine Receptor Antagonist: qHTS | D(3) dopamine receptor (Homo sapiens), P35462 | D3R cells, DiscoveRx beta-arrestin luminescence, antagonist mode; active compounds read low | max response, negative = inhibition, % | 2.5% of 360,000 active | AID 652054, 2013; in the data active = max response below about -50%; inconclusive = no clear call, values can overlap the other calls; also: % is scaled to controls: 0 for no effect and ±100 for the full control effect
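Cells plated overnight at 1500 cells/well, then exposed to library compounds with dopamine controls for 90 minutes at 37 degrees C. DiscoveRx reagent added for 30–60 minutes at room temperature; luminescence read, quantitative HTS format.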
ATXN viability: Viability Counterscreen for Primary qHTS for Inhibitors of ATXN expression; Potency, µM (series often up to 56.7 µM), most hits filed as cytotoxic; 0.49% of 400,000 active; S2 cells (HEK-293 line with an ATXN2-luciferase reporter) viability, CellTiter-Fluor protease fluorescence, 24 h; also: potency is read from the fitted curve at half-maximal effect; nearly all actives have a fitted effect of over 40% in size
ATXN2 expr inh: Primary qHTS for Inhibitors of ATXN expression. HEK-293 ATXN2-luciferase reporter, luminescence, 24 h. Potency, µM (top dose mostly 57 µM), for the others: at the highest dose activity change, negative = inhibition, hits mostly inhibitors. 0.72% of 360,000 active. AID 1745845, 2022; also: potency is read from the fitted curve at half-maximal effect; % is scaled to controls: 0 for no effect and ±100 for the full control effect; nearly all actives have a fitted effect of over 55% in size
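qHTS (up to 57 uM final) was run with 24 h compound exposure of reporter cells at 37 °C. Each well was multiplexed: SteadyGlo luminescence measured ATXN2-luciferase expression after a fluorogenic Gly-Phe-AFC viability readout (25 uM final).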
TGFb confirm: qHTS for Inhibitors of TGF-b: Confirmation of Cherry Picks. shares compounds with TGFb inhibitor. HepG2 CAGA-GFP TGF-b reporter, GFP fluorescence, 18 h; cells stimulated with TGF-beta, 500 pg/mL. Potency, µM (series often up to 46.1 µM), for the others: top-dose activity, negative = inhibition, usual class: inhibitors. 63% of 1,600 active. AID 720534, 2013; also: potency is read from the fitted curve at half-maximal effect; % is scaled to controls: 0 for no effect and ±100 for the full control effect; nearly all actives have a fitted effect of over 65% in size
HepG2 tox-2: qHTS for Inhibitors of TGF-b: Cytotox Counterscreen for Cherry Picks; Potency, µM (series often up to 46.1 µM), for the others: top-dose activity, negative = cytotoxicity, actives largely listed as inhibitors; HepG2 CAGA-GFP viability, ATP luminescence, 18 h; cells stimulated with TGF-beta, 500 pg/mL; 27% of 1,600 active; shares compounds with TGFb inhibitor; also: potency is read from the fitted curve at half-maximal effect; % is scaled to controls: 0 for no effect and ±100 for the full control effect; nearly all actives have a fitted effect of over 70% in size
CCL64 TGFb inh: qHTS for Inhibitors of TGF-b: CCL64 Cells Orthogonal Assay for Cherry Picks | shares compounds with TGFb inhibitor | 41% of 1,600 active | CCL64 CAGA-GFP reporter, TGF-b stimulated, GFP fluorescence, 18 h | Potency, µM (top dose mostly 46.1 µM), without a hit: top-dose activity, negative = inhibition, hits mostly inhibitors | AID 720536, 2013; also: potency is read from the fitted curve at half-maximal effect; nearly all actives have a fitted effect of over 65% in size
COP TGFb inh: qHTS for Inhibitors of TGF-b: Hit Validation in HepG2 Cells using COP promoter. Potency, µM (top dose mostly 46.1 µM), inactives show top-dose activity, negative = inhibition, most hits filed as inhibitors. shares compounds with TGFb inhibitor. HepG2 COP-GFP TGF-b reporter, GFP fluorescence, 18 h; cells stimulated by added recombinant TGF-beta. 3% of 1,600 active. AID 720537, 2013; also: potency is read from the fitted curve at half-maximal effect; nearly all actives have a fitted effect of over 70% in size
Active calls of the source: *. Unless noted, calls follow the shape of the dose curve; as a rule, active = well fitted curve in the direction sought with a large enough effect; inconclusive = small, poorly fitted or top-dose-only effect, or another doubt; inactive = no such curve, though single readings can be large; an effect the other way counts as inactive or inconclusive.

`CC(=NNC(=S)N1CCCCC1)c1ccccn1` gave TGFb inhibitor 0.631µM*, HepG2 tox-1 -70.1%, DRD3 agonist -9.4, DRD3 antagonist -24.8, ATXN viability inconclusive, TGFb confirm 1.3µM*, HepG2 tox-2 inconclusive, CCL64 TGFb inh 0.651µM* and COP TGFb inh -7.3%.
For Cc1cc(=O)n2[nH]c(-c3ccccc3)cc2n1 the results were TGFb inhibitor 0.0%, HepG2 tox-1 -6.3%, DRD3 agonist 1.1, DRD3 antagonist 12.9, ATXN viability inactive and ATXN2 expr inh 28.5%.
`CCOc1ccc(-c2cc(C(=O)NCCCn3ccnc3)c3ccccc3n2)cc1` gave TGFb inhibitor -0.8%, HepG2 tox-1 -14.7%, DRD3 agonist -1.5, DRD3 antagonist 11.1, ATXN viability inconclusive and ATXN2 expr inh -10.2%.
Screening O=[N+]([O-])c1cccc2c(N3CCCC3)ccnc12 returned TGFb inhibitor 7.08µM*, HepG2 tox-1 5.62µM*, DRD3 agonist 2.5, DRD3 antagonist -7.5, ATXN viability inactive, ATXN2 expr inh inconclusive, TGFb confirm 7.31µM*, HepG2 tox-2 16.4µM*, CCL64 TGFb inh inconclusive and COP TGFb inh inconclusive.
Cc1cc(Cl)nc2ccccc12 was read as TGFb inhibitor -0.4% and HepG2 tox-1 -18.9%.
For OCCCNc1cc(-c2ccnc(Nc3cccc(Cl)c3)n2)ccn1 the results were TGFb inhibitor 0.282µM*, HepG2 tox-1 -4.6%, DRD3 agonist 18.9, DRD3 antagonist 7.6, ATXN viability inconclusive, ATXN2 expr inh 0.159µM*, TGFb confirm 0.058µM*, HepG2 tox-2 0.231µM*, CCL64 TGFb inh 0.184µM* and COP TGFb inh 26.5%.
`COc1cccc(CNc2nc(Cl)nc3nc[nH]c23)c1` gave TGFb inhibitor 1.4% and HepG2 tox-1 -10.2%.
Cc1ccc(C(=O)CSc2cc(C)nc(SCC(=O)c3ccccc3)n2)cc1 was read as TGFb inhibitor inconclusive, HepG2 tox-1 -9.6%, DRD3 agonist 4.3, DRD3 antagonist 27.3, ATXN viability inconclusive, ATXN2 expr inh -12.3%, TGFb confirm inconclusive, HepG2 tox-2 -15.2%, CCL64 TGFb inh -2.8% and COP TGFb inh 10.0%.
COc1cc(C(=O)NC2CC3CCCC(C2)N3C2CC2)cc(OC)c1OC (centres undefined) was read as TGFb inhibitor 3.3%, HepG2 tox-1 5.7%, DRD3 agonist -5.4, DRD3 antagonist -10.7, ATXN viability inactive and ATXN2 expr inh -3.9%.
COC(=O)c1c(C)oc2ccc(N(C(=O)Oc3ccccc3)S(=O)(=O)c3ccc(C(C)(C)C)cc3)cc12 was read as TGFb inhibitor -22.7%, HepG2 tox-1 -3.0% and DRD3 agonist 15.5.
CO[C@H]1C[C@@H]2CC[C@@H](C)[C@@](O)(O2)C(=O)C(=O)N2CCCC[C@H]2C(=O)O[C@H]([C@H](C)C[C@@H]2CC[C@@H](OC(=O)C(C)(CO)CO)[C@H](OC)C2)CC(=O)[C@H](C)/C=C(\C)[C@@H](O)[C@@H](OC)C(=O)[C@H](C)C[C@H](C)/C=C/C=C/C=C/1C was read as DRD3 agonist -3.7.
`O=C(C1=C[C@@H](C2CCCCC2)C[C@@H](OCc2ccc(CO)cc2)O1)N1CCN(Cc2ccc3c(c2)OCO3)CC1` gave TGFb inhibitor 11.2µM*, HepG2 tox-1 7.2%, DRD3 agonist -48.2, DRD3 antagonist -13.4, ATXN viability inconclusive, ATXN2 expr inh inconclusive, TGFb confirm 20.6µM*, HepG2 tox-2 -28.5%, CCL64 TGFb inh inconclusive and COP TGFb inh 54.7%.
